# An excerpt weighted towards active compounds, which were near 6.9% of everything screened.
# Beta apoptosis – inhibitors of cytokine-induced beta cell apoptosis, primary screen, luminescence; AID 435005, 2010; protection from apoptosis, % (no concentration beside the values); INS-1E cytokine-induced death, ATP luminescence, 48 h; percent of positive-control rescue, neutral wells zero; 0.8% of 300,000 active;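 active means Every replicate reaches about 75%, or at least half do and their mean reaches it too, limit read from the data; inconclusive means At least half of replicates reach the limit but their mean does not; inactive means Under half of replicates reach the limit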;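 further: higher means more ATP so stronger rescue from cytokine killing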
# CSC inhib – cancer stem cell viability inhibitors, primary screen, luminescence. cancer stem cell-like cells viability. inhibition, % at 7.5 µM. 1.1% of 300,000 active; in the data active means inhibition above about 75%; inconclusive means no clear call, values can overlap the other calls; tested in HMLE shEcad cells
# SKKanGAS inh – S. pyogenes SKKanGAS growth inhibitors in kanamycin, primary screen, streptokinase expression inhibitor project, SKKanGAS strain, BacTiter-Glo luminescence. 1.3% of 300,000 active. inhibition, % at 7.5 µM. AID 1662, 2009. 6 h;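 active means mean replicate score, as percent of positive control median, at least 50; inconclusive means mean below 50 but one replicate at or above 50; inactive means mean and every replicate below 50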;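 further: strain carries kanamycin resistance gene driven by streptokinase promoter and grows in 40 µg/ml kanamycin; loss of luminescence reflects streptokinase promoter inhibition or plain growth inhibition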
# NR3A LBD binder – binders of NR3A ligand-binding domain, primary screen, biophysical, differential scanning fluorimetry, uHTS; NR3A LBD differential scanning fluorimetry, Tm shift; 0% = protein alone, 100% = glycine-bound protein; Tm shift relative to glycine control, % at 25 µM; 2.5% of 340,000 active;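 active means melting temperature shift of at least 10% of the positive control shift, at one fixed dose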
# MPTP inh – mitochondrial permeability transition pore inhibitors, primary screen, biochemical, isolated mouse mitochondria, absorbance | Ca2+ swelling absorbance, 30 min | inhibition, % at 10 µM | 1.4% of 360,000 active | AID 602449, 2012;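 active means inhibition of 50% or more, scaled per plate between neutral and stimulator controls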
# Mdm2 MdmX PPI – inhibitors of human Mdm2-MdmX association, primary screen, cell-based, luminescence, split luciferase, SaOS-2, uHTS; Protein Mdm4 (Homo sapiens) + E3 ubiquitin-protein ligase Mdm2 (Homo sapiens), …; SaOS-2 split-luciferase Mdm2/MdmX complementation; inhibition, % at 8 µM; 3% of 330,000 active;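 active means inhibition of at least 50% at 8 µM in the primary screen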
# Target sequence (O15151 whole entry, looked up): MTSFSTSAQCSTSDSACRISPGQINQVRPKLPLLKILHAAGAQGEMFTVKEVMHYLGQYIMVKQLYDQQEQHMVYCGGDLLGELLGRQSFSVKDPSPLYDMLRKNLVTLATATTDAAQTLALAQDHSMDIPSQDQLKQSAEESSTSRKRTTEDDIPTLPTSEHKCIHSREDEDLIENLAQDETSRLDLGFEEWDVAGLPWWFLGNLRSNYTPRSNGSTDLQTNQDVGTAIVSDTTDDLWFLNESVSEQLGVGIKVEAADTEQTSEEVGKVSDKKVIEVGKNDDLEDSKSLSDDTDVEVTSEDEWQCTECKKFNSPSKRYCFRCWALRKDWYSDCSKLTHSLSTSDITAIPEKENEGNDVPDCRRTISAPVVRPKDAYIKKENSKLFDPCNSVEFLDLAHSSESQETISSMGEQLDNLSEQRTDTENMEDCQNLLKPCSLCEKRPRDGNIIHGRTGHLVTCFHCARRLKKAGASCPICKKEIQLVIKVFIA
# Target sequence (Q00987 whole entry, looked up): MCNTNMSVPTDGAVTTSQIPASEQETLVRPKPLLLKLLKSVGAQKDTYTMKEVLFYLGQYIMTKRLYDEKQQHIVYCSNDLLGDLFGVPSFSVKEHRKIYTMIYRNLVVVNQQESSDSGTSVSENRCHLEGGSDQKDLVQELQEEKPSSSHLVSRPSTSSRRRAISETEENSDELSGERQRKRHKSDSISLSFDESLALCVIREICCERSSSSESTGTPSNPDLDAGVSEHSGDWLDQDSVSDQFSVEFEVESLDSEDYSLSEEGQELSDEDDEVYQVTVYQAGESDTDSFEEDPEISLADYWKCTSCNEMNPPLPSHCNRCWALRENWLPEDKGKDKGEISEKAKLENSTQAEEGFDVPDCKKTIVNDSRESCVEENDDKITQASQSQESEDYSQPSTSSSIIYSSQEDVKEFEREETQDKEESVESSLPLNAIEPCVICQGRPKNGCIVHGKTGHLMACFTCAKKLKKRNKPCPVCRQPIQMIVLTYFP
# Mdm2-MdmX conf – Mdm2-MdmX complex disruptors, retested hits, confirmation, luminescence, single concentration; shares compounds with Mdm2 MdmX PPI; Mdm2-MdmX binding, luminescent assay; inhibition, % at 8 µM; 55% of 10,000 active; AID 489028, 2010; in the data active means inhibition above about 40%
# FLuc counter – full-length luciferase signal inhibition, confirmation, counter-screen for Mdm2/MdmX interaction inhibitor project, cell-based, single concentration, SaOS-2 | shares compounds with Mdm2 MdmX PPI | SaOS-2 full-length luciferase counterscreen, luminescence | inhibition, % at 8 µM | 77% of 6,200 active;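 active means mean inhibition at 8 µM reaching about 37%, which flags the compound as non-specific, limit read from the data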;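 further: p53-null SaOS-2 cells with luciferase driven by a doxycycline-inducible promoter; compound on cells about two nights before reading with doxycycline added after day one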
# Hits are given with their value; 0 = inactive; ? = inconclusive; - = no result given.
SMILES,Beta apoptosis,CSC inhib,SKKanGAS inh,NR3A LBD binder,MPTP inh,Mdm2 MdmX PPI,Mdm2-MdmX conf,FLuc counter
Cc1ccccc1OCCC(=O)OCC(=O)NCCc1ccccc1,0,0,0,0,0,0,-,-
C=C(C)[C@@H]1CC[C@]2(C(=O)O)CC[C@]3(C)C(CCC4[C@@]5(C)CC[C@H](O)C(C)(C)C5CC[C@]43C)C12 (some centres undefined),0,93.9,0,0,0,93.5,0,-
c1cnc2c(c1)ccc1cccnc12,0,0,0,0,0,77,82,50
CC(C)c1cccc(-c2ccc3c(c2)S(=O)(=O)c2cccc(C(=O)NCc4ccccc4)c2C3=O)c1,0,-,-,0,0,59,0,-
CCCCC1(Cc2ccc([N+](=O)[O-])cc2)C(=O)N(c2ccccc2)N(c2ccccc2)C1=O,101,0,0,0,0,97,97,47
COc1ccccc1/C=C\C(=O)NCC(=O)N/N=C/c1cccc(OC)c1O,0,0,0,0,0,51,0,-
CC12CCC(=O)N1C(C(=O)Nc1ccc(F)cc1)CS2 (centres undefined),0,0,0,0,0,0,-,-
COc1cc2nc(Nc3ccc(C)c(C)c3)nc(N)c2cc1OC,0,0,0,15.6,0,87.5,0,-
Cc1cc(C(=O)O/N=C(\N)c2ccc(C(C)(C)C)cc2)no1,0,0,0,0,0,0,-,-
CCCCN(CCCC)c1nc(-c2ccncc2)nc2ccccc12,-,101,97,0,0,56,0,-
COc1ccc(Nc2ccccc2N)cc1,0,0,0,0,0,0,-,-
CCN1CCN(Cc2ccc(NC(=O)c3ccc(C)c(NC(=O)c4cccc(-c5cn[nH]c(=O)c5)c4)c3)cc2C(F)(F)F)CC1,0,0,0,0,0,84,46,0
COc1cccc(NC(=S)NC(C)c2ccc(OC)c(OC)c2)c1 (centres undefined),0,0,0,0,0,0,-,-
Cc1ccc(NC(=O)c2ccccc2OCC(=O)Nc2cccc(Cl)c2C)nc1,0,0,0,-,-,0,-,-
CC1NC(=O)c2ccccc2-n2c1nc1ccc(F)cc1c2=O (centres undefined),-,-,-,-,0,-,-,-
O=c1[nH]c(=O)n([C@H]2C[C@H](O)[C@@H](CO)O2)cc1C(F)(F)F,0,0,0,0,0,59.6,51.9,55.6
O=C(O)c1ccccc1C(=O)N1CCc2c([nH]c3ccccc23)C1C(F)(F)F (centres undefined),0,0,0,0,0,0,-,-
COc1ccc2sc3c(=O)[nH]c4ccccc4c3c2c1,0,0,0,0,0,71.6,74.5,44.1
C=CCC[C@@H](Cc1ccc(F)cc1)C(=O)OC[C@@H](Cc1c[nH]c2ccccc12)NC(=O)[C@@H](CC=C)CC(=O)N[C@@H](CO)Cc1ccccc1,0,0,-,0,0,0,-,-
CSc1ccc(CN(C)C(=O)c2cc3ccccc3o2)cc1,0,0,0,0,0,0,-,-
COCCN=c1scc(-c2cc(OC)c(OC)c(OC)c2)n1/N=C/c1c(C)[nH]c2ccccc12,0,114.9,0,0,0,58.7,0,-
Cc1nc2c(oc3ccc(Cl)cc32)c(=O)[nH]1,0,0,0,0,0,0,-,-
Fc1ccc(Sc2nc(-c3ccccc3)nnc2C(F)(F)F)cc1,0,-,0,0,0,78,0,-
CCCCCCCCN1C(=O)[C@H](CC(=O)NCc2cccc(C(F)(F)F)c2)C[C@@]2(C(=O)OCC)CCC=C12,-,-,-,-,0,-,-,-
Cc1cccc(OCC(=O)NCC(=O)N/N=C/c2ccc(O)cc2O)c1,0,0,0,0,0,0,-,-
SMILES,Beta apoptosis,CSC inhib,SKKanGAS inh,NR3A LBD binder,MPTP inh,Mdm2 MdmX PPI,Mdm2-MdmX conf,FLuc counter
COc1cc(/C=C(\C#N)c2ccccn2)ccc1OCc1ccccc1Cl,0,0,-,0,0,-,-,-
Oc1ccc(Nc2nc(N3CCCC3)c3ccccc3n2)cc1,99,-,0,0,0,85,0,-
COc1cccc(C2NC(=S)NC(C)=C2C(=O)c2ccccc2)c1OC (centres undefined),0,0,0,0,0,51.0,49.1,78.0
O=C(Nc1nccs1)c1ccc(Br)s1,0,0,0,0,0,0,-,-
CC(=O)c1sc(NC(=O)CSC(C)C(=O)Nc2cc(C)on2)nc1-c1ccccc1 (centres undefined),0,0,0,0,0,0,-,-
CCOc1ccc(Cn2c(=O)sc3ccccc32)cc1OC,0,0,0,0,0,0,-,-
CCn1c(=O)cc(SCC(=O)NCc2ccc(C)cc2)c2ccccc21,0,0,0,0,0,0,-,-
N#Cc1ccccc1NC(=O)c1ccccc1OCC(=O)Nc1ccc2c(c1)oc1ccccc12,0,0,0,23,0,62,0,-
CC(C)N(C(=O)[C@H]1C[C@H](CC(=O)NCC23CC4CC(CC(C4)C2)C3)C(=O)N2CCc3c([nH]c4ccc(Cl)cc34)[C@]12C)C(C)C,-,-,-,0,0,92.1,49.8,72.5
COc1ccc(C23CC4CC(CC(C4)C2)C3)cc1C(=O)NCCN(C)C,0,0,0,0,0,62,0,-
C[C@H](NS(=O)(=O)c1ccc(F)cc1)C(=O)OCC(=O)c1c(N)n(C)c(=O)n(C)c1=O,0,0,-,0,0,0,-,-
CC(=O)N1CCc2c(sc(NC(=O)C3CC3)c2-c2nc3ccccc3s2)C1,0,0,0,0,0,0,-,-
CC(C)CC(C(=O)Nn1cnnc1)N1C(=O)c2ccccc2C1=O (centres undefined),0,0,0,0,0,0,-,-
COc1ccc(/C(N)=N/OC(=O)c2ccco2)cc1,0,0,0,0,0,0,-,-
COc1cc(NC(=O)c2cc3cccc(OC)c3o2)cc(C(=O)Nc2cccc(C(F)(F)F)c2)c1,0,0,0,12,0,59,56,41
Cc1cnn(-c2cc(N/N=C/c3cccc(F)c3)ncn2)c1,0,0,0,0,0,75.1,0,-
O=C(c1ccc(Cl)cc1)c1cc([N+](=O)[O-])ccc1N1CCOCC1,0,0,0,0,0,65,52,81
Cn1c(=O)c2c(nc(N3CCN(c4ccc([N+](=O)[O-])cc4)CC3)n2C)n(C)c1=O,0,0,0,0,0,0,-,-
O=C(NCCOc1ccccc1F)c1cc(F)c(F)cc1Cl,0,0,0,0,0,0,-,-
COC(=O)[C@]1(C)N[C@H](CN(C)C(=O)NC(C)C)[C@@H]2C(=O)N(Cc3ccccc3)C(=O)[C@@H]21,0,-,-,0,0,0,-,-
COc1cccc(S(=O)(=O)Nc2ccc(C(=O)Nc3ccncc3)cc2)c1,0,0,0,0,0,0,-,-
CCC1=NNc2cccc3c(OC)ccc1c23,0,-,0,-,-,62,0,-
O=C(N/N=C1\CC(c2ccccc2)Oc2ccccc21)c1cccnc1 (centres undefined),0,0,0,0,0,52,0,-

# Assay outcomes deposited in PubChem BioAssay by several laboratories.
